From PubChem BioAssay (NCI)
About 79,000 compounds went through this panel and 15% of them were active in at least one assay; those are over-represented in the sample as a whole. Calls of active or inactive are those of the source. Rule as the data show it: active = growth inhibition above about 70%; inactive = the rest.

Assays:
[1] = NCI Yeast Anticancer Drug Screen. Data for the rad52 strain (AID 147);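 also: 0% = growth of vehicle-treated control cultures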; conditions: S. cerevisiae rad52 mutant growth inhibition, stronger effect = higher value
In short: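 Here a repair-compromised yeast strain receives each compound; its growth is then quantified and normalised to vehicle-only controls.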

[2] = NCI Yeast Anticancer Drug Screen. Data for the wt1 strain (AID 149);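 also: 0% = growth of vehicle-treated wt1 cultures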; conditions: S. cerevisiae wt1 strain (SPY 50644) growth inhibition, stronger effect = higher value
In short: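 Measured: growth of wt1 yeast under compound versus vehicle treatment, reported as inhibition.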

[3] = NCI Yeast Anticancer Drug Screen. Data for the mgt1 strain (AID 153); conditions: S. cerevisiae mgt1 mutant growth inhibition, stronger effect = higher value
In short: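 Measured: inhibition of mgt1 yeast growth by compound, normalized to vehicle-treated cultures.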

[4] = NCI Yeast Anticancer Drug Screen. Data for the rad50 strain (AID 155);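 also: 0% = growth of vehicle-only cultures of the same strain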; conditions: S. cerevisiae rad50 strain growth inhibition, stronger effect = higher value
In short: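 Growth of the mutant yeast was measured after compound exposure and referenced to vehicle-treated cultures.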

[5] = NCI Yeast Anticancer Drug Screen. Data for the mec2-1 strain (AID 157); conditions: S. cerevisiae mec2-1 strain, stronger effect = higher value
In short: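 Using mec2-1 yeast: add compound, measure growth, express inhibition versus vehicle-treated cultures.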

[6] = NCI Yeast Anticancer Drug Screen. Data for the rad14 strain (AID 159);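 also: 0% = growth of vehicle-treated control cultures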; conditions: S. cerevisiae rad14 strain growth inhibition, stronger effect = higher value
In short: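 Here, inhibition of yeast growth was measured after compound exposure, using a strain with a genetic defect in DNA damage repair and vehicle-treated cultures as the reference.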

[7] = NCI Yeast Anticancer Drug Screen. Data for the sgs1 mgt1 strain (AID 161);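 also: 0% = growth of cultures given vehicle only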; conditions: S. cerevisiae sgs1 mgt1 strain, stronger effect = higher value
In short: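 Compounds are added to genetically altered yeast, and growth is compared with cultures given vehicle alone to give percent inhibition.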

[8] = NCI Yeast Anticancer Drug Screen. Data for the CLN2oe strain (AID 163);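 also: 0% = growth of vehicle-only control cultures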; conditions: S. cerevisiae CLN2oe strain, stronger effect = higher value
In short: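 Whole-cell yeast growth assay. A strain engineered for altered cell-cycle control received compound, and inhibition relative to vehicle-treated cultures was recorded.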

[9] = NCI Yeast Anticancer Drug Screen. Data for the cln2 rad14 strain (AID 165);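 also: 0% = growth equal to vehicle treated cultures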; conditions: S. cerevisiae cln2 rad14 strain, stronger effect = higher value
In short: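 Yeast strain cln2 rad14, bearing defects in cell cycle control and DNA repair, serves as the test system; values reflect growth inhibition compared with vehicle.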

[10] = NCI Yeast Anticancer Drug Screen. Data for the bub3 strain (AID 167); conditions: S. cerevisiae bub3 mutant strain, stronger effect = higher value
In short: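 Whole-cell yeast assay. The mutant strain was incubated with compounds, and growth inhibition was determined by comparison with vehicle-treated cells.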

[11] = NCI Yeast Anticancer Drug Screen. Data for the wt2 strain (AID 169);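 also: 0% = growth of vehicle-treated yeast cultures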; conditions: S. cerevisiae wt2 strain growth inhibition, stronger effect = higher value
In short: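 Treated yeast vs. vehicle-treated yeast: growth inhibition determined.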

[12] = NCI Yeast Anticancer Drug Screen. Data for the mlh1 strain (AID 171);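 also: 0% = growth of vehicle-treated control cultures of the same strain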; conditions: S. cerevisiae mlh1 strain growth inhibition, stronger effect = higher value
In short: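 A yeast strain with a defined genetic lesion serves as the test organism. Cultures receive compound or vehicle, and growth is measured.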

[13] = NCI Yeast Anticancer Drug Screen. Data for the sgs1 strain (AID 173);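 also: 0% = growth of vehicle-only control cultures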; conditions: S. cerevisiae sgs1 mutant, stronger effect = higher value
In short: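 A genetically defined yeast mutant is incubated with the test compound, and its growth is compared to that of the same strain given vehicle.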

[14] = NCI Yeast Anticancer Drug Screen. Data for the mlh1 rad18 strain (AID 175); conditions: S. cerevisiae mlh1 rad18 strain growth inhibition, stronger effect = higher value
In short: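 Steps: expose repair-defective yeast to compound; measure growth; express inhibition against vehicle-treated controls.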

[15] = NCI Yeast Anticancer Drug Screen. Data for the rad18 strain (AID 177); conditions: S. cerevisiae rad18 mutant growth inhibition, stronger effect = higher value
In short: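 Measured value is growth inhibition of a yeast strain bearing a DNA repair alteration, referenced to vehicle-treated cells.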

[16] = NCI Yeast Anticancer Drug Screen. Data for the rad50EPP+ strain (AID 151);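 also: 0% = growth of vehicle-treated control cultures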; conditions: S. cerevisiae rad50 mutant strain, stronger effect = higher value
In short: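 Read-out is yeast growth inhibition relative to vehicle; cells used were the rad50EPP+ strain.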

[17] = at 5.0 µM (retest, dose inferred, filed as 0.5)
[18] = at 50.0 µM (retest, dose inferred, filed as 5.0)

Measured: growth inhibition

COC(=O)c1ccccc1N=NNc1cccc(SC)c1
inactive: [1]; at 1.2 µM 11% | [1]; at 3.7 µM 13% | [1]; at 11.0 µM 23% | [2]; at 1.2 µM -14% | [2]; at 3.7 µM -31% | [2]; at 11.0 µM -27% | [3]; at 1.2 µM -16% | [3]; at 3.7 µM -18% | [3]; at 11.0 µM -3% | [4]; at 1.2 µM 12% | [4]; at 3.7 µM 16% | [4]; [17] 30% | [4]; at 11.0 µM 28% | [4]; [18] 41% | [5]; at 1.2 µM 1% | [5]; at 3.7 µM 9% | [5]; [17] 40% | [5]; at 11.0 µM 19% | [5]; [18] 39% | [6]; at 1.2 µM -11% | [6]; at 3.7 µM -21% | [6]; at 11.0 µM -6% | [7]; [17] 1% | [8]; at 1.2 µM -17% | [8]; at 3.7 µM 12% | [8]; at 11.0 µM -9% | [9]; [17] 42% | [10]; at 1.2 µM 12% | [10]; at 3.7 µM 6% | [10]; [17] 3% | [10]; at 11.0 µM 25% | [11]; at 1.2 µM -11% | [11]; at 3.7 µM -18% | [11]; at 11.0 µM 8% | [12]; at 1.2 µM 2% | [12]; at 3.7 µM 4% | [12]; at 11.0 µM 17% | [13]; at 1.2 µM -6% | [13]; at 3.7 µM -13% | [13]; at 11.0 µM 16% | [14]; [17] 21% | [14]; [18] 36% | [15]; at 1.2 µM -10% | [15]; at 3.7 µM -13% | [15]; at 11.0 µM 11%
active: [1]; at 33.0 µM 89% | [1]; at 100.0 µM 88% | [2]; at 33.0 µM 90% | [2]; at 100.0 µM 88% | [3]; at 33.0 µM 92% | [3]; at 100.0 µM 88% | [4]; at 33.0 µM 93% | [4]; at 50.0 µM 86.8% | [4]; at 100.0 µM 87% | [5]; at 33.0 µM 93% | [5]; at 50.0 µM 85.7% | [5]; at 100.0 µM 89% | [6]; at 33.0 µM 93% | [6]; at 100.0 µM 87% | [7]; [18] 94% | [7]; at 50.0 µM 88.8% | [8]; at 33.0 µM 93% | [8]; at 100.0 µM 85% | [9]; [18] 87% | [9]; at 50.0 µM 86% | [10]; at 33.0 µM 94% | [10]; [18] 87% | [10]; at 50.0 µM 85.9% | [10]; at 100.0 µM 89% | [11]; at 33.0 µM 93% | [11]; at 100.0 µM 89% | [12]; at 33.0 µM 94% | [12]; at 100.0 µM 88% | [13]; at 33.0 µM 93% | [13]; at 100.0 µM 84% | [14]; at 50.0 µM 85.2% | [15]; at 33.0 µM 94% | [15]; at 100.0 µM 89%

Cc1cccc2c(NCCCN(C)C)c3c([N+](=O)[O-])ccc(C)c3nc12
inactive: [16]; at 1.2 µM 29% | [16]; at 3.7 µM 55% | [3]; at 1.2 µM 8% | [3]; at 3.7 µM 20% | [3]; at 11.0 µM 69% | [4]; at 1.2 µM 54% | [4]; [17] 1% | [5]; at 1.2 µM 22% | [5]; at 3.7 µM 61% | [5]; [17] -2% | [5]; [18] 11% | [7]; [17] 12% | [7]; [18] 46% | [8]; at 1.2 µM -2% | [8]; at 3.7 µM 9% | [8]; at 11.0 µM 41% | [9]; [17] 49% | [10]; at 1.2 µM -8% | [10]; at 3.7 µM -6% | [10]; [17] -24% | [10]; at 11.0 µM 16% | [11]; at 1.2 µM 4% | [11]; at 3.7 µM 15% | [11]; at 11.0 µM 49% | [12]; at 1.2 µM 8% | [12]; at 3.7 µM 18% | [12]; at 11.0 µM 63% | [14]; [17] 12% | [14]; [18] 61%
active: [1]; at 1.2 µM 76% | [1]; at 3.7 µM 91% | [1]; at 11.0 µM 94% | [1]; at 33.0 µM 97% | [1]; at 100.0 µM 97% | [16]; at 11.0 µM 85% | [16]; at 33.0 µM 94% | [16]; at 100.0 µM 95% | [3]; at 33.0 µM 98% | [3]; at 100.0 µM 98% | [4]; at 3.7 µM 79% | [4]; at 11.0 µM 92% | [4]; at 33.0 µM 94% | [4]; [18] 78% | [4]; at 50.0 µM 97.8% | [4]; at 100.0 µM 96% | [5]; at 11.0 µM 96% | [5]; at 33.0 µM 98% | [5]; at 50.0 µM 96.9% | [5]; at 100.0 µM 98% | [6]; at 1.2 µM 98% | [6]; at 3.7 µM 98% | [6]; at 11.0 µM 99% | [6]; at 33.0 µM 99% | [6]; at 100.0 µM 98% | [7]; at 50.0 µM 96.8% | [8]; at 33.0 µM 88% | [8]; at 100.0 µM 96% | [9]; [18] 95% | [9]; at 50.0 µM 91% | [10]; at 33.0 µM 90% | [10]; [18] 97% | [10]; at 50.0 µM 72.2% | [10]; at 100.0 µM 96% | [11]; at 33.0 µM 95% | [11]; at 100.0 µM 97% | [12]; at 33.0 µM 97% | [12]; at 100.0 µM 98% | [13]; at 1.2 µM 85% | [13]; at 3.7 µM 92% | [13]; at 11.0 µM 95% | [13]; at 33.0 µM 98% | [13]; at 100.0 µM 98% | [14]; at 50.0 µM 97.1% | [15]; at 1.2 µM 96% | [15]; at 3.7 µM 96% | [15]; at 11.0 µM 96% | [15]; at 33.0 µM 96% | [15]; at 100.0 µM 96%
